Source: the supplement of paper PMC12350171
Structures can show the parent of a compound that is named as a salt. Unmarked numbers belong to inactive results.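 The calls were made as follows: active = AUC significantly below DMSO controls by Student t-fit with adjusted P under 0.01; inactive = not significantly reduced.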

Each compound was assayed on Haemophilus parainfluenzae (assay: growth AUC normalised to DMSO control (fraction of control); higher = less growth inhibition, active = hit call of the paper). Details: 20 µM.
How it was run: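 Hemin and NAD were added to the medium for Haemophilus parainfluenzae. All pathogens, after two anaerobic passages, were inoculated at a starting OD578 of 0.01 into pre-reduced mGAM plates with 20 μM compound and 1% DMSO under breathable seals, and OD578 was read hourly for 24 h in three biological replicates. AUC of each growth curve was obtained with the trapezoidal rule up to the exponential-to-stationary transition and normalised to DMSO controls from the same plate.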

Going from `CC[C@H](C)C(=O)O[C@H]1C[C@H](O)C=C2C=C[C@H](C)[C@H](CC[C@@H](O)C[C@@H](O)CC(=O)O)[C@H]21` [Pravastatin] to `CCCN(CCC)C(=O)C(CCC(=O)O)NC(=O)c1ccccc1` (stereo not drawn) [Proglumide], the “growth AUC normalised to DMSO control” value falls from 1.09 to 1.03.

Going from `CNC(C)CCC=C(C)C` (stereo not drawn) [Isometheptene mucate] to `CCOC(=O)C1=C(COCCN)NC(C)=C(C(=O)OC)C1c1ccccc1Cl` (stereo not drawn) [Amlodipine], the “growth AUC normalised to DMSO control” value rises from 0.97 to 0.989.

Going from `COc1ccc(-c2cc(=O)c3c(O)cc(O[C@@H]4O[C@H](CO[C@@H]5O[C@@H](C)[C@H](O)[C@@H](O)[C@H]5O)[C@@H](O)[C@H](O)[C@H]4O)cc3o2)cc1O` [Diosmin] to `CCCNCC(O)COc1ccccc1C(=O)CCc1ccccc1` (stereo not drawn) [Propafenone hydrochloride], the “growth AUC normalised to DMSO control” value rises from 0.784 to 1.01.

`CCCCC1C(=O)N(c2ccccc2)N(c2ccccc2)C1=O` [Phenylbutazone] was tested, and the “growth AUC normalised to DMSO control” value was 1.02.

`CCC[C@@H]1C[C@@H](C(=O)N[C@@H]([C@H]2O[C@H](SC)[C@H](O)[C@@H](O)[C@H]2O)[C@@H](C)O)N(C)C1` [Lincomycin hydrochloride] was tested, and the “growth AUC normalised to DMSO control” value was 0.828 (active).
